Assay results published in PubChem BioAssay (NCI).
About 83,000 compounds went through this panel and 20% of them were active in at least one assay; those are over-represented in the sample as a whole.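 48-hour exposure, single concentration, 96-well plates; percent growth endpoint where 0 means no net growth. Active: below 10.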 A number with no mark means an inactive call. Active and inactive are the calls of the source.

Assays:
Test in all cases: NCI-60 one-dose screen, 48 h (100 = growth as untreated, 0 = no growth, -100 = all killed)
DU-145 prostate = details: 10 µM unless noted
K-562 leukemia = details: 10 µM unless noted
MALME-3M melanoma = details: 10 µM unless noted
MDA-MB-231 breast = details: 10 µM unless noted
RXF 393 renal = details: 10 µM unless noted
SF-268 CNS = details: 10 µM unless noted
SF-295 CNS = details: 10 µM unless noted
SF-539 CNS = details: 10 µM unless noted
UACC-257 melanoma = details: 10 µM
HT29 colon = details: 10 µM unless noted
SNB-75 CNS = details: 10 µM unless noted
SNB-19 CNS = details: 10 µM unless noted
U251 CNS = details: 10 µM unless noted
PC-3 prostate = details: 10 µM unless noted
SK-MEL-5 melanoma = details: 10 µM unless noted
UACC-62 melanoma = details: 10 µM unless noted
LOX IMVI melanoma = details: 10 µM unless noted
SK-MEL-28 melanoma = details: 10 µM unless noted
M14 melanoma = details: 10 µM unless noted
HCT-15 colon = details: 10 µM unless noted

Compound	growth (DU-145 prostate)	growth (K-562 leukemia)	growth (MALME-3M melanoma)	growth (MDA-MB-231 breast)	growth (RXF 393 renal)	growth (SF-268 CNS)	growth (SF-295 CNS)	growth (SF-539 CNS)	growth (UACC-257 melanoma)	growth (HT29 colon)	growth (SNB-75 CNS)	growth (SNB-19 CNS)	growth (U251 CNS)	growth (PC-3 prostate)	growth (SK-MEL-5 melanoma)	growth (UACC-62 melanoma)	growth (LOX IMVI melanoma)	growth (SK-MEL-28 melanoma)	growth (M14 melanoma)	growth (HCT-15 colon)
CCC(CC)N1C(=O)/C(=c2\sc3n(c2=O)C2C(NN=3)N(CC)C(=O)N2CC)c2ccccc21 (stereo unspecified)	7.43% (active)	9.31% (active)	70%	32.8%	9.61% (active)	35.7%	7.59% (active)	3.34% (active)	69.6%	5.44% (active)	-4.75% (active)	26.4%	27.1%	33.7%	-20.1% (active)	15.2%	17.9%	58.6%		
CC1(C)CC[C@]2(C(=O)N3CCCN(CC#N)CC3)CC[C@]3(C)C(=CC[C@@H]4[C@@]5(C)CC[C@H](O)C(C)(C)[C@@H]5CC[C@]43C)[C@H]2C1	78.5%	3.77% (active)	77.8%	55.6%		69.2%	91.7%	68.5%	50.6%	34.7%	90.5%	78.3%	56.1%	26.7%	32.2%	54.6%	-83.7% (active)	72%	65.7%	19.1%
Cc1cccc(NC(c2cc3cccc4ccc5cccc2c5c43)c2nnnn2C(C)(C)C)c1C (stereo unspecified)	104%	96.6%	92.9%	78.6%		91.1%	87.2%	86.5%	94%	82.1%	93.7%	91.1%	95.3%	77.5%	97.4%	62.3%	80.2%	102%	94.4%	88.7%
COc1ccc(-c2cc(-c3cccc4ccccc34)n3c(n2)nc2ccccc23)cc1OC	15.7%	32.8%	16.9%	66.7%		35.3%	2.25% (active)	31.1%	60.8%	21.5%	40.7%	16.7%	20.4%	30.8%	17.9%	20%	30.9%	51.5%	36%	27.4%
O=c1oc2ccc(-c3ccc(F)cc3F)cc2c(=O)n1-c1cccc(C(F)(F)F)c1	15.6%	12.9%	-14.7% (active)	-4.78% (active)	-24.7% (active)	16.1%	-17.3% (active)	11.6%	-9.2% (active)	91.3%	15.5%	9.99% (active)	10.2%	6.82% (active)	-72.4% (active)	-6.07% (active)	0.939% (active)	23.4%		
COc1ccc(/C=N/Nc2nc(N/N=C/c3ccc(OC)cc3O)nc(N3CCOCC3)n2)c(O)c1	57.8%	28%	67.6%	70.3%	-16.2% (active)	53.8%	31.3%	47.3%	55.8%	56.4%	74.4%	69.4%	45.6%	35.8%	40.6%	69.3%	45.4%	37.4%		
CCOC(=O)c1c(Nc2ccccc2)nn2c(-c3ccc(OC)c(OC)c3)ccnc12	74.2%	19.8%	76.2%	34.9%		68.1%	49%	60.2%	95.2%	62.3%	68.7%	80.1%	60.6%	39.1%	32.4%	77.1%	37.6%	65.8%	53.6%	18.4%
COc1c([C@@H](CC(C)C)OC(C)=O)ccc2c1C(=O)OCc1cc(C)cc(O)c1O2	26.7%	16.9%	19%	35.7%	64.1%	33%	31.8%	55.6%		13.5%	50.6%	36.3%	20.1%	29.8%		31.3%	27.5%	59.1%	44.3%	17.3%
CC(=O)NC(C)(C)C(=O)N1CCC[C@H]1C(=O)NC(C)(C)C(=O)N[C@@H](C)C(=O)NC(C)(C)C(=O)NC(C)(C)C(=O)N[C@@H](CCC(N)=O)C(=O)NC(C)(C)C(=O)N[C@H](C(=O)NC(C)(C)C(=O)NCC(=O)N[C@@H](CC(C)C)C(=O)NC(C)(C)C(=O)N1CCC[C@H]1C(=O)N[C@H](C(=O)NC(C)(C)C(=O)NC(C)(C)C(=O)N[C@@H](CCC(N)=O)C(=O)N[C@@H](CCC(N)=O)C(=O)N[C@H](CO)Cc1ccccc1)C(C)C)C(C)C	43.5% [4.25 µM]	22.2% [4.25 µM]	-10.6% [4.25 µM] (active)	36.5% [4.25 µM]	18% [4.25 µM]	32.9% [4.25 µM]	22.2% [4.25 µM]	24.5% [4.25 µM]		27.4% [4.25 µM]	18.6% [4.25 µM]	19.1% [4.25 µM]	21.8% [4.25 µM]	14.9% [4.25 µM]	-45.7% [4.25 µM] (active)	35% [4.25 µM]	18.6% [4.25 µM]	32.1% [4.25 µM]	51.3% [4.25 µM]	98.8% [4.25 µM]
COc1cc(O)c2c(c1)[C@H]1O[C@@H]1C[C@H](O)[C@H](O)C(=O)/C=C\C[C@H](C)OC2=O	55.3%	29.9%	-24.1% (active)	48.7%	8.74% (active)	74.4%	81.7%	61.7%		12.6%	87.1%	81.3%	72.4%	66.8%	7.59% (active)	-12.4% (active)	32.3%	6.98% (active)	9.43% (active)	28.7%
Fc1ccc(-c2cc3nc(C(Cl)Cl)nc(-c4cccs4)n3n2)cc1	-21.8% (active)	44.5%	62.5%	-15.2% (active)	-44.1% (active)	13.3%	-7.41% (active)	-2.29% (active)	46.2%	4.52% (active)	69.8%	9.61% (active)	-3.12% (active)	1.42% (active)		45.8%	94.8%	23.6%		15.9%
Nc1nc(N)c2c(n1)NC(c1ccccc1)CC(c1ccc(Nc3nc(NCCO)nc(Nc4ccc(Cl)cc4)n3)cc1)=N2 (stereo unspecified)	41.6%	-40.7% (active)	-89.6% (active)	73.3%		76.5%	46.9%	71.1%	113%	-87.6% (active)	112%	-77.1% (active)	11.9%	15.1%	55.6%	96.7%	-86.1% (active)	109%	81%	-58% (active)
Cc1ccc(NC(=O)c2cccc(CN3CCN(C)CC3)c2)cc1Oc1ccc(-c2[nH]nc3ncnc(N)c23)cc1	81.9%	10.6%	49.2%	60.7%	23.3%	73.8%	78%	62%	75.4%	5.69% (active)	66.8%	81.9%	64.6%	72.9%		73%	29.9%	72.9%		86.1%
